The text below walks through data of ChEMBL document CHEMBL3988442, “University of Dundee, Small-Polar-MMV Screening Library” (2021).

SMILES strings stand for the structures. In all, about 48,000 compounds went through this assay and about 13,000 (27%) showed an effect of 50% or more. The list shows a part of the results.

In the experiment the test system is Wolbachia pipientis. Kind of experiment: Anti-Wolbachia Cell-Based Screen. Also on record: scale not given: in the data most compounds retested in dose-response had high values. To be noted: 5 µM. The class given is functional.
With `Cc1nnc(CN(Cc2ccccc2Cl)C2CCCC2)o1`, the “Percent Effect” value is given as -12.06%.
Then `CCc1nc(CN2CCCC(N(C)Cc3cnc(C)s3)C2)no1` (configuration not stated), with -6.39%; and `CSCC(C)(O)CNC(=O)Nc1cc(C)cc(C)c1` (configuration not stated), with -12.06%; and `NS(=O)(=O)c1ccc(CNC(=O)c2ccc(Cl)cc2F)cc1`, with -5.173%.
Then `Cc1nnc(CN2CCCC2c2ccc(Cl)c(Cl)c2)o1` (configuration not stated), with -0.8555%; and `COc1ccccc1C(=O)N1CCCC1c1nncn1CC(C)C` (configuration not stated), with 2.233%.
Consider `O=C(NCCNS(=O)(=O)c1cccc(Cl)c1)C1CCCO1` (configuration not stated), for which the “Percent Effect” value is listed as -1.895%.
Consider `CCC(C)NC(=O)Cn1c(Nc2cc(C)cc(C)c2)nc(C)cc1=O` (configuration not stated), for which the “Percent Effect” value was determined as 130.9%.
On to `Cc1ccc(C(NC(=O)CN2CCc3cncnc3C2)C2CC2)cc1` (configuration not stated), for which the “Percent Effect” value was found to be 0.6852%.
Regarding `O=C1NCC(CN2CCc3onc(-c4ccc(C(F)(F)F)cc4)c3C2)O1` (configuration not stated), the “Percent Effect” value is 4.598%.
On to `Cc1nc(-c2ccccc2)sc1C(=O)N(C1CC1)C1CC(=O)NC1=O` (configuration not stated), for which the “Percent Effect” value is -7.701%.
For `COCc1cncc2c1CCN(C(=O)c1ccoc1C)C2`, the “Percent Effect” value is given as -16.93%.
For `CC(NC(=O)COc1ccc(Cl)cc1Cl)c1nncn1C(C)C` (configuration not stated), the “Percent Effect” value turned out to be 0.4331%.
As for `Cc1ccc(C(=O)N(C)Cc2c(C)noc2C)c(=O)[nH]1`, the “Percent Effect” value was 0.555%.
Take `CCC(CC)CNCC1(S(C)(=O)=O)CCOCC1`: the “Percent Effect” value was -4.414%.
Turning to `Cc1nccc([C@@H]2C[C@@H]3CCN(S(C)(=O)=O)C[C@H]3O2)n1`, the “Percent Effect” value is on record as -4.62%.
Consider `O=C(Cc1ccccn1)N1CCc2ncnc(N3CCCC3)c2CC1.O=C(O)C(F)(F)F`, for which the “Percent Effect” value is -1.895%.
Regarding `Cc1cc(C)cc(CCC(=O)N2CCN(c3cc(C)nc(N)n3)CC2)c1`, the “Percent Effect” value is recorded as -5.077%.
Under `O=C(O)C(F)(F)F.c1cnc(N2C[C@H]3CCN(CC4CC4)C[C@H]3C2)cn1` stands 93.44%; under `CCC(CO)N(Cc1ccccn1)C(=O)c1cccc(C#N)c1` (configuration not stated), -13.95%; under `CCc1cccc(NC(=O)CCC(=O)N(C)Cc2nc(C)c[nH]2)c1`, -13.69%.
Consider `COc1ccc(NC(=O)NC(C)(C)c2noc(C)n2)cc1`, for which the “Percent Effect” value is -12.65%.
Regarding `CCS(=O)(=O)N1CCC2(CC1)CN(c1cccnc1)C(=O)CO2.O=C(O)C(F)(F)F`, the “Percent Effect” value worked out at 93.05%.
As to `COCC(=O)N1CCN(C)CC(Cc2cc(N(C)C)ncn2)C1` (configuration not stated), the “Percent Effect” value worked out at 95.35%.
For `CCC1=N[C@@]2(CC[C@@H]3CN(Cc4ccccc4C)C[C@@H]32)C(=O)N1.O=C(O)C(F)(F)F`, the “Percent Effect” value was -9.167%.
Take `O=C(O)c1ccccc1C1CCN(C2CCN(c3ccccc3)CC2)C1` (configuration not stated): the “Percent Effect” value is 1.292%.
On to `CCO[C@@H]1CC[C@H]2[C@H]1OCCN2Cc1ccc(F)cc1`, for which the “Percent Effect” value was determined as 96.26%.
Regarding `Cc1nc(NC(=O)c2c(-n3cnnn3)sc3c2CCC3)sc1C`, the “Percent Effect” value was found to be 89.24%.
Take `O=C(O)C(F)(F)F.O=C([C@H]1CN(Cc2ccccc2F)C[C@H]2OCC[C@@H]12)N1CCCO1`: the “Percent Effect” value was 3.627%.
`CC(C)COC1CC2(CCN(C(=O)Cc3ccccn3)CC2)C1.O=C(O)C(F)(F)F`: the “Percent Effect” value is listed as -2.519%.
For the compound `O=C(O)CCCC(=O)N1CCC(c2noc3cc(F)ccc23)CC1`, the “Percent Effect” value amounted to 110.7%.
Under `CN(CC1COc2ccccc2O1)C(=O)NCCCn1cncn1` (configuration not stated) stands -12.38%; under `CC(C)c1ncc2c(n1)CN(CC(=O)Nc1ccncc1)CC2`, 121.8%.
On to `Cc1ccc(CN2CCOC3(COCCN(C(C)C)C3)C2)o1.O=C(O)C(F)(F)F.O=C(O)C(F)(F)F` (configuration not stated), for which the “Percent Effect” value came out at -26.11%.
`Cc1noc(C2CCC3(CCN(C(=O)C4=CCCCC4)CC3)O2)n1` (configuration not stated): the “Percent Effect” value was -12.42%.
In the case of `Cc1cnc2n(c1=O)C(CC(=O)NCc1cccs1)CS2` (configuration not stated), the “Percent Effect” value was 81.1%.
For `Cc1ccc(NC2CCN(C(=O)COCC3CC3)CC2)nn1`, the “Percent Effect” value was 115.7%.
In the case of `COc1ccc(-n2nnc(C(=O)NCC3CCCCC3)n2)cc1`, the “Percent Effect” value is recorded as -6.383%.
Take `CN(C)c1cc2c(nn1)CCN(C(=O)Cc1noc3ccccc13)C2`: the “Percent Effect” value was 12.15%.
Under `O=C(NCC(O)c1ccc(F)cc1F)c1ccccc1F` (configuration not stated) stands 15.04%; under `CC(=O)c1c(C)cc(C)c(CS(=O)(=O)c2nccn2C)c1C`, -11.41%; under `CN(C)C(=O)c1c[nH]nc1C1CCN(S(=O)(=O)c2ccccc2)CC1`, 115.3%.
As to `COc1ccc(CNC(=O)NCc2nc(C)c(C)s2)cn1`, the “Percent Effect” value is listed as -2.055%.
Take `COCC(=O)N1CCCC2(COCCN(CCN(C)C)C2)C1.O=C(O)C(F)(F)F.O=C(O)C(F)(F)F` (configuration not stated): the “Percent Effect” value is given as -43.45%.
Turning to `Cc1noc(C)c1CNC(=O)Nc1ccc(N2CCOC(C)C2)cc1` (configuration not stated), the “Percent Effect” value was found to be 95.8%.
For `CCS(=O)(=O)N1CCOC2(CCCN(c3ncc(F)cn3)C2)C1` (configuration not stated), the “Percent Effect” value worked out at -5.745%.
Turning to `O=C(CCO)N1CCC2(CCc3ccc(-c4ccoc4)cc32)CC1`, the “Percent Effect” value was -1.453%.
`CNS(=O)(=O)c1cccc(C(C)NCc2cccc(C)c2C)c1` (configuration not stated): the “Percent Effect” value was found to be 8.764%.
For `Cc1[nH]ncc1C(C)NCc1ccc(F)cc1` (configuration not stated), the “Percent Effect” value was -5.411%.
Under `Cc1nc(C)n(CC2CN(CCc3ccncc3)CCO2)n1` (configuration not stated) stands -6.873%; under `Cc1ccccc1CNc1ccc(S(N)(=O)=O)c(C(F)(F)F)c1`, -19.7%.
On to `CC(=O)N1CCC(Nc2ccc(Br)cc2C#N)C1` (configuration not stated), for which the “Percent Effect” value turned out to be -20.23%.
